An excerpt weighted towards active compounds, which were near 3.2% of everything screened.
VACV Venus inh – inhibitors of vaccinia virus (Venus reporter); Vaccinia virus Venus reporter expression, fluorescence; Potency, µM (titrated, usually from 36.5 µM), inactives show top-dose activity change, negative = inhibition, usual class: inhibitors; 330,000 tested, 0.46% active; AID 720580; calls by dose curve; tested in A549 cells; also: nearly all actives have a fitted effect of over 30% in size
VACV mCherry inh – vaccinia inhibition (mCherry reporter); Vaccinia virus mCherry reporter infection, fluorescence; Potency, µM (top dose mostly 36.5 µM), inactives show top-dose activity change, negative = inhibition, most hits filed as inhibitors; 310,000 tested, 0.63% active; calls by dose curve; tested in A549 cells; also: nearly all actives have a fitted effect of over 35% in size
Lassa entry inh – Lassa virus entry inhibition; Lassa virus pseudotype entry inhibition, cell reporter; Potency, µM (highest dose often 37.9 µM), inactives show top-dose activity change, negative = inhibition, most hits filed as inhibitors; 300,000 tested, 1.2% active; calls by dose curve; tested in HEK293 cells; also: nearly all actives have a fitted effect of over 50% in size
MARV entry inh – inhibitors of Marburg virus binding or cell entry; Marburg virus pseudotyped entry inhibition, cell reporter; Potency, µM (doses to about 37.8 µM), for the others: top-dose activity change, negative = inhibition, usual class: inhibitors; 300,000 tested, 1.8% active; AID 540276; calls by dose curve; tested in HEK293 cells
FMDV inh – blocks foot and mouth disease virus; FMDV antiviral cell-based qHTS; Potency, µM (series often up to 57.9 µM), for inactives: at the highest dose activity change, negative = inhibition, actives largely listed as inhibitors; 410,000 tested, 1.2% active; AID 1159524; calls by dose curve; tested in HEK293T cells; also: read-out not given here; nearly all actives have a fitted effect of over 45% in size
The depositor's hits bear a star; i = inactive; ? = inconclusive; · = no result shown; [ ] = dose if it differs, or a comment. % is scaled to controls: 0 for no effect and ±100 for the full control effect; potency is read from the fitted curve at half-maximal effect.

SMILES | VACV Venus inh | VACV mCherry inh | Lassa entry inh | MARV entry inh | FMDV inh
CC(=O)Nc1sc2c(c1-c1nc3ccccc3s1)CCN(C(C)C)C2 | 10µM* | 13µM* | · | · | -10%
C=CCN1C(=O)CSc2ccc(C(=O)NCc3ccco3)cc21 | · | · | -17% | -3% | -14%
CC(=O)Nc1ccc(N2C(=O)c3cccc4c(O)ccc(c34)C2=O)cc1 | 272% | i | · | · | -15%
Cc1ccc(Sc2cncc3sc(C(N)=O)cc23)cc1 | · | · | · | · | 19%
CCOC(=O)c1c(-c2ccc(C)o2)csc1NC(=S)NC(=O)c1cccs1 | -24% | i | 23µM* | ? | -20%
CC=COC(=O)N[C@@H](c1ccccc1)[C@]1(C(=O)OCC)CCCC1=O | · | · | · | 2%[14.2 µM] | ·
Cc1ccc(-n2[nH]c(C)c(/C=N/c3ccccn3)c2=O)cc1 | -17% | i | 9% | 1% | ·
COc1ccc(/C=C/CN2CCCC(CO)(Cc3cccc(Cl)c3)C2)cc1 (configuration not stated) | ? | -25% | 10µM* | 6.3µM* | -10%
CN1CCCC1CCOC(C)(c1ccccc1)c1ccc(Cl)cc1 (configuration not stated) | -28% | -15% | 21µM* | 9.2µM* | -26%
COCC(=O)OC1CCn2c1nc1c2C(=O)C(C)=C(NC(C)=O)C1=O (configuration not stated) | ? | ? | 3.2µM* | ? | 10µM*
CCN(CC)C(=O)c1cccc(-c2csc(C(O)c3cccc(Cl)c3)n2)c1 (configuration not stated) | -11% | i | · | · | 28µM*
CC1=C(/C=C/C(C)=C/C=C/C(C)=C/C(=O)Nc2ccc(O)cc2)C(C)(C)CCC1 | ? | ? | 10µM* | ? | ?
COc1ccc(CN2CCOc3ccc(C(O)c4cccnc4)cc3C2)c(OC)c1OC (configuration not stated) | 8% | -2% | · | · | -7%
Cn1c(NCc2c(O)ccc3ccccc23)nc2ccccc21 | · | · | 11% | 21µM* | ?
OCCNCC(O)CN1c2ccccc2Sc2ccccc21 (configuration not stated) | -18% | ? | -18% | ? | ?
COC(=O)C1=C(C)N(CC2CC2)C(=NCCc2cccnc2)NC1c1ccccc1 (configuration not stated) | · | · | 0%[14.3 µM] | 4%[14.2 µM] | ·
O=C(CCl)c1ccc2c(c1)CCN2C(=O)C1CCCCC1 | -12% | i | -4%[46.1 µM] | ? | 20µM*
CCc1cccc(C)c1NC(=O)Cn1c(=O)cc(C)c2c(C)nn(-c3cccc(F)c3)c21 | -2% | -12% | -3%[46.1 µM] | · | -8%
CCCC[C@]12Cc3cc(C#N)ccc3[C@H](O1)c1c(cc(C)n(Cc3ccccc3)c1=O)O2 | · | · | · | -23%[14.2 µM] | ·
O=C(O)C(C1CCCCC1)C1(O)CCCC1 (configuration not stated) | -6% | i | 13% | 8% | -12%
CCOc1ccc(NC(=O)COC(=O)C23CC4CC(CC(C4)C2)C3)c([N+](=O)[O-])c1 | -20% | -9% | 7% | ? | 0%
Cc1ccc2c(c1)-c1c(cnn1CC(=O)Nc1ccccc1N1CCN(C)CC1)CO2 | 0% | i | ? | 9.2µM* | -21%
Cc1c(C(=O)NCc2ccc(C(C)C)cc2)sc(=O)n1Cc1ccc(S(=O)(=O)N(C)C)cc1 | -28% | -5% | · | · | 11µM*
CCOc1ccc2nc(NC(=O)CSc3nc4c(c(=O)n(C)c(=O)n4C)n3C(C)C)sc2c1 | -3% | -4% | -8% | ? | 22µM*
CCOc1ccc(C(NC(C)=O)c2cc(Cl)c3cccnc3c2O)cc1 (configuration not stated) | ? | 5µM* | · | · | ·
SMILES | VACV Venus inh | VACV mCherry inh | Lassa entry inh | MARV entry inh | FMDV inh
COC(=O)CCCn1c(-c2ccc(C)cc2)c(C)n2c3c(=O)n(C)c(=O)n(C)c3nc12 | 1% | -8% | ? | 1%[46.1 µM] | ?
C#C[C@]1(O)CC[C@H]2[C@@H]3CCC4=Cc5oncc5CC4(C)[C@H]3CCC21C (some centres not stated) | · | · | ? | 21µM* | ·
COc1ccc(CN2CCN(c3ncnc4scc(-c5ccc(F)cc5)c34)CC2)cc1 | -17% | -15% | ? | 13µM* | ?
COc1ccccc1C1CCCN1Cc1nc(-c2ccc(C)s2)oc1C (configuration not stated) | 36% | ? | 3.5µM* | ? | -20%
CN(C)c1ccc(/C=C/c2sc3ccccc3[n+]2CCCCI)cc1 | i | 298% | · | · | ·
CC(C)N1CCN(C(=O)c2ccc(OC3CCN(CCc4ccccc4)CC3)cc2)CC1 | -11% | -14% | -16% | 11µM* | 24%
COC(=O)[C@@]1(C=C2c3ccc(OC)cc3[C@@H](OC)[C@@H]2C)[C@@H]2C=CC[C@@H]21 | · | · | · | -11%[14.2 µM] | ·
O=C(NCCCN1CCOCC1)c1cc2c(=O)[nH]c3ccccc3c2s1 | -5% | -14% | 2% | 10µM* | -18%
COc1ccc2[nH]c3nc(SC(C)C)nnc3c2c1 | -9% | -14% | 2.2µM* | ? | 13µM*
COC(=O)/C(C)=C\CC12OC(C)(C)C3CC(C=C4C(=O)c5c(OC)c6c(c(CC=C(C)C)c5OC431)OC(C)(CCC=C(C)C)C=C6)C2=O (configuration not stated) | ? | 13µM* | · | · | 32µM*
CCOC(=O)c1c(NC(=O)COC(=O)c2ccccc2NC)sc(C(=O)N(C)C)c1C | -2% | i | ? | ? | 25µM*
Cc1c(NC(=O)COC(=O)C2=COCCO2)cccc1[N+](=O)[O-] | -4% | -13% | -1% | 24% | -16%
CC(C)CC(=O)Nc1ccc(N2CCOCC2)cc1 | -3% | -8% | 2% | 23% | 14%
CC1(C)Cc2c(C#N)c(SCC(=O)c3ccccc3)nc(N3CCOCC3)c2CS1 | -18% | -32% | 18µM* | -29% | -12%
Cc1ncc2c(c1CNS(=O)(=O)c1cccs1)CCN(C(=O)/C=C/c1cc(F)cc(F)c1)C2 | -12% | -20% | · | · | -5%
O=C(COc1ccccc1F)Nc1c2c(nn1-c1ccccc1)CS(=O)(=O)C2 | -16% | -12% | 1% | -2% | -23%
CCc1nn2c(=O)cc(COC(=O)c3ccccc3)nc2s1 | 4% | -1% | ? | · | 25%
CCOC(=O)c1c(NC(=S)NC(=O)c2ccc(Cn3cc(Cl)cn3)o2)sc2c1CCC(C)C2 (configuration not stated) | 28µM* | 20µM* | · | 0% | 17%
COc1ccc(CNC(=O)CCC(=O)N2CCSc3ccccc32)cc1 | 5% | -15% | 5%[46.1 µM] | · | -11%
Cc1cc(C)cc(NC(=S)NCc2ccc3[nH]c4c(c3c2)CCCC4)c1 | -5% | ? | 3.7µM* | ? | -10%
